Experimental data taken from PubChem BioAssay (NCI).
This is part of a sample that, as a whole, favours compounds with a hit. Of some 79,000 tested, about 15% had one in any assay. Calls of active or inactive are those of the source. Rule as the data show it: active = growth inhibition above about 70%; inactive = the rest.

Legend:
[1] = NCI Yeast Anticancer Drug Screen. Data for the rad52 strain (AID 147);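 also: 0% = growth of vehicle-treated control cultures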; conditions: S. cerevisiae rad52 mutant growth inhibition, active compounds read high
Summary of the method: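 The repair-mutant yeast strain was incubated with compounds, then growth was read and inhibition derived relative to vehicle.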

[2] = NCI Yeast Anticancer Drug Screen. Data for the wt1 strain (AID 149);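 also: 0% = growth of vehicle-treated wt1 cultures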; conditions: S. cerevisiae wt1 strain (SPY 50644) growth inhibition, active compounds read high
Summary of the method: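 Each compound is tested on wt1 yeast and the loss of growth versus vehicle gives the inhibition value.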

[3] = NCI Yeast Anticancer Drug Screen. Data for the rad50EPP+ strain (AID 151);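 also: 0% = growth of vehicle-treated control cultures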; conditions: S. cerevisiae rad50 mutant strain, active compounds read high
Summary of the method: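 Vehicle-normalised growth inhibition; rad50EPP+ yeast strain, altered in DNA damage repair, compound-treated.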

[4] = NCI Yeast Anticancer Drug Screen. Data for the mgt1 strain (AID 153); conditions: S. cerevisiae mgt1 mutant growth inhibition, active compounds read high
Summary of the method: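 Vehicle-normalized growth inhibition is determined in mgt1 yeast, a strain selected for a defined alteration in DNA repair or cell cycle control.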

[5] = NCI Yeast Anticancer Drug Screen. Data for the rad50 strain (AID 155);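 also: 0% = growth of vehicle-only cultures of the same strain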; conditions: S. cerevisiae rad50 strain growth inhibition, active compounds read high
Summary of the method: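 Vehicle-treated cultures provide the reference for the growth inhibition reported for compound-exposed, repair-deficient yeast.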

[6] = NCI Yeast Anticancer Drug Screen. Data for the mec2-1 strain (AID 157); conditions: S. cerevisiae mec2-1 strain, active compounds read high
Summary of the method: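 Mutant yeast (mec2-1) grown with compound; growth inhibition relative to vehicle control reported.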

[7] = NCI Yeast Anticancer Drug Screen. Data for the rad14 strain (AID 159);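 also: 0% = growth of vehicle-treated control cultures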; conditions: S. cerevisiae rad14 strain growth inhibition, active compounds read high
Summary of the method: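 Inhibition of growth is reported for a repair-deficient yeast mutant following compound treatment, calculated relative to cultures that received vehicle.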

[8] = NCI Yeast Anticancer Drug Screen. Data for the sgs1 mgt1 strain (AID 161);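 also: 0% = growth of cultures given vehicle only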; conditions: S. cerevisiae sgs1 mgt1 strain, active compounds read high
Summary of the method: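 Yeast cells carrying a defined DNA-repair defect were exposed to test compounds. Growth inhibition was measured relative to vehicle-treated controls.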

[9] = NCI Yeast Anticancer Drug Screen. Data for the cln2 rad14 strain (AID 165);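 also: 0% = growth equal to vehicle treated cultures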; conditions: S. cerevisiae cln2 rad14 strain, active compounds read high
Summary of the method: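 Readout is yeast growth inhibition versus vehicle-treated controls, using a strain with cln2 and rad14 alterations exposed to compound.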

[10] = NCI Yeast Anticancer Drug Screen. Data for the bub3 strain (AID 167); conditions: S. cerevisiae bub3 mutant strain, active compounds read high
Summary of the method: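 Mutant yeast screening strain plus compound; vehicle-treated cultures serve as the 0% inhibition reference.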

[11] = NCI Yeast Anticancer Drug Screen. Data for the wt2 strain (AID 169); conditions: S. cerevisiae wt2 strain growth inhibition, active compounds read high
Summary of the method: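 Against vehicle-treated controls, the growth of yeast exposed to each compound was compared, and the inhibition was recorded.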

[12] = NCI Yeast Anticancer Drug Screen. Data for the mlh1 strain (AID 171);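 also: 0% = growth of vehicle-treated control cultures of the same strain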; conditions: S. cerevisiae mlh1 strain growth inhibition, active compounds read high
Summary of the method: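 Measured: yeast growth. Reference: vehicle-treated controls. Organism: strain with a defined alteration affecting DNA damage repair or cell cycle control, treated with compound.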

[13] = NCI Yeast Anticancer Drug Screen. Data for the sgs1 strain (AID 173);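 also: 0% = growth of vehicle-only control cultures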; conditions: S. cerevisiae sgs1 mutant, active compounds read high
Summary of the method: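 Each compound was added to cultures of the altered yeast strain. Growth was recorded, and inhibition was derived by comparison with vehicle controls.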

[14] = NCI Yeast Anticancer Drug Screen. Data for the mlh1 rad18 strain (AID 175); conditions: S. cerevisiae mlh1 rad18 strain growth inhibition, active compounds read high
Summary of the method: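 Genetically defined yeast (DNA repair-deficient) exposed to compounds; growth inhibition determined relative to vehicle.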

[15] = NCI Yeast Anticancer Drug Screen. Data for the rad18 strain (AID 177); conditions: S. cerevisiae rad18 mutant growth inhibition, active compounds read high
Summary of the method: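 Vehicle-treated cultures served as the baseline for scoring compound-induced growth inhibition in DNA-repair-mutant yeast.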

[16] = at 5.0 µM (retest, dose inferred, filed as 0.5)
[17] = at 50.0 µM (retest, dose inferred, filed as 5.0)

Measured: growth inhibition

Nc1ccccc1CC(O)C(=O)O (stereo unspecified)
active: [1]; at 100.0 µM 88% | [2]; at 100.0 µM 90% | [4]; at 33.0 µM 74% | [4]; at 100.0 µM 95% | [5]; at 33.0 µM 85% | [5]; [17] 94% | [5]; at 50.0 µM 93% | [5]; at 100.0 µM 95% | [6]; [17] 74% | [6]; at 100.0 µM 90% | [7]; at 33.0 µM 91% | [7]; at 100.0 µM 97% | [8]; [17] 95% | [8]; at 50.0 µM 94.5% | [10]; at 33.0 µM 70% | [10]; [17] 90% | [10]; at 50.0 µM 83.8% | [10]; at 100.0 µM 92% | [11]; at 33.0 µM 90% | [11]; at 100.0 µM 95% | [12]; at 33.0 µM 92% | [12]; at 100.0 µM 97% | [13]; at 33.0 µM 83% | [13]; at 100.0 µM 95% | [14]; [17] 94% | [14]; at 50.0 µM 92.7% | [15]; at 100.0 µM 90%
inactive: [1]; at 1.2 µM 0% | [1]; at 3.7 µM 5% | [1]; at 11.0 µM 14% | [1]; at 33.0 µM 53% | [2]; at 1.2 µM 2% | [2]; at 3.7 µM 3% | [2]; at 11.0 µM 13% | [2]; at 33.0 µM 42% | [3]; at 1.2 µM -2% | [3]; at 3.7 µM 1% | [3]; at 11.0 µM -1% | [3]; at 33.0 µM 2% | [3]; at 100.0 µM 4% | [4]; at 1.2 µM 4% | [4]; at 3.7 µM -1% | [4]; at 11.0 µM 14% | [5]; at 1.2 µM 3% | [5]; at 3.7 µM 13% | [5]; [16] -15% | [5]; at 11.0 µM 27% | [6]; at 1.2 µM 0% | [6]; at 3.7 µM 8% | [6]; [16] 3% | [6]; at 11.0 µM 14% | [6]; at 33.0 µM 30% | [6]; at 50.0 µM 52.1% | [7]; at 1.2 µM -3% | [7]; at 3.7 µM 6% | [7]; at 11.0 µM 24% | [8]; [16] -6% | [9]; [16] -2% | [9]; [17] 14% | [9]; at 50.0 µM 13.6% | [10]; at 1.2 µM 5% | [10]; at 3.7 µM -14% | [10]; [16] -17% | [10]; at 11.0 µM 9% | [11]; at 1.2 µM 2% | [11]; at 3.7 µM 6% | [11]; at 11.0 µM 21% | [12]; at 1.2 µM 2% | [12]; at 3.7 µM 4% | [12]; at 11.0 µM 29% | [13]; at 1.2 µM -1% | [13]; at 3.7 µM 1% | [13]; at 11.0 µM 14% | [14]; [16] 0% | [15]; at 1.2 µM 1% | [15]; at 3.7 µM 4% | [15]; at 11.0 µM 10% | [15]; at 33.0 µM 60%

CC(=O)Nc1ccc(/C=C(\C#N)c2ccc(C)cc2)cc1
inactive: [1]; at 1.2 µM -10% | [1]; at 3.7 µM 0% | [1]; at 11.0 µM -5% | [1]; at 33.0 µM -2% | [1]; at 100.0 µM 1% | [2]; at 1.2 µM 0% | [2]; at 3.7 µM -2% | [2]; at 11.0 µM -6% | [2]; at 33.0 µM -6% | [2]; at 100.0 µM 1% | [3]; at 1.2 µM -11% | [3]; at 3.7 µM -20% | [3]; at 11.0 µM -18% | [3]; at 33.0 µM -8% | [3]; at 100.0 µM -5% | [4]; at 1.2 µM -6% | [4]; at 3.7 µM -16% | [4]; at 11.0 µM -17% | [4]; at 33.0 µM -10% | [4]; at 100.0 µM -13% | [5]; at 1.2 µM -25% | [5]; at 3.7 µM -23% | [5]; [16] 30% | [5]; at 11.0 µM -23% | [5]; at 33.0 µM -13% | [5]; at 50.0 µM 28.4% | [5]; at 100.0 µM -1% | [6]; at 1.2 µM -16% | [6]; at 3.7 µM -23% | [6]; [16] 40% | [6]; at 11.0 µM -22% | [6]; at 33.0 µM -33% | [6]; at 50.0 µM 18.7% | [6]; at 100.0 µM -30% | [7]; at 1.2 µM 1% | [7]; at 3.7 µM -9% | [7]; at 11.0 µM -5% | [7]; at 33.0 µM 4% | [7]; at 100.0 µM 1% | [8]; [16] -12% | [8]; [17] 45% | [8]; at 50.0 µM 24.6% | [9]; [16] 63% | [9]; [17] 2% | [9]; at 50.0 µM 19.2% | [10]; at 1.2 µM -27% | [10]; at 3.7 µM -21% | [10]; [16] -11% | [10]; at 11.0 µM -12% | [10]; at 33.0 µM 7% | [10]; [17] 39% | [10]; at 50.0 µM 63.7% | [10]; at 100.0 µM -16% | [11]; at 1.2 µM -1% | [11]; at 3.7 µM 9% | [11]; at 11.0 µM 6% | [11]; at 33.0 µM 5% | [11]; at 100.0 µM 0% | [12]; at 1.2 µM -20% | [12]; at 3.7 µM -21% | [12]; at 11.0 µM -18% | [12]; at 33.0 µM -6% | [12]; at 100.0 µM -10% | [13]; at 1.2 µM -21% | [13]; at 3.7 µM -19% | [13]; at 11.0 µM -23% | [13]; at 33.0 µM -13% | [13]; at 100.0 µM -17% | [14]; [16] 34% | [14]; at 50.0 µM 24.6% | [15]; at 1.2 µM -18% | [15]; at 3.7 µM -9% | [15]; at 11.0 µM -17% | [15]; at 33.0 µM -3% | [15]; at 100.0 µM -16%
active: [5]; [17] 93% | [6]; [17] 95% | [14]; [17] 97%

CC1C(NNc2ccccc2)Oc2cc3c(cc2C1c1ccccc1O)OCO3 (stereo unspecified)
inactive: [1]; at 1.2 µM 67% | [3]; at 1.2 µM -1% | [3]; at 3.7 µM 7% | [4]; at 1.2 µM -4% | [4]; at 3.7 µM 63% | [5]; at 1.2 µM 12% | [5]; [16] 17% | [6]; at 1.2 µM 7%
active: [1]; at 3.7 µM 99% | [1]; at 11.0 µM 99% | [1]; at 33.0 µM 94% | [1]; at 100.0 µM 94% | [2]; at 1.2 µM 72% | [2]; at 3.7 µM 98% | [2]; at 11.0 µM 99% | [2]; at 33.0 µM 96% | [2]; at 100.0 µM 95% | [3]; at 11.0 µM 71% | [3]; at 33.0 µM 90% | [3]; at 100.0 µM 91% | [4]; at 11.0 µM 99% | [4]; at 33.0 µM 93% | [4]; at 100.0 µM 94% | [5]; at 3.7 µM 95% | [5]; at 11.0 µM 98% | [5]; at 33.0 µM 93% | [5]; [17] 98% | [5]; at 50.0 µM 86.9% | [5]; at 100.0 µM 92% | [6]; at 3.7 µM 80%
